Assay outcomes deposited in PubChem BioAssay by The Scripps Research Institute Molecular Screening Center.
RTF Ca sens inh – cardiac RTF calcium desensitization; inhibition, % at 7.15 µM; P19429+P45379; hit rate 0.12% among 340,000; AID 493244; IANBD-labeled cardiac RTF, Ca2+ fluorescence;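 active means inhibition above the mean inhibition of all tested compounds plus 3 SD, cut at about 17% in these data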;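 further: assay run at fixed EC70 calcium of 1.6 mM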
BCLXL inh – blocks human Bcl-xL binding to Bim BH3 peptide; Q07817; GST-Bcl-xL / FITC-Bim BH3 peptide fluorescence polarization; inhibition, % at 10.9 µM; hit rate 0.7% among 320,000; AID 2129;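 active means inhibition above the mean of all tested compounds plus 3 SD, cutoff set per campaign, cut at about 30% in these data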;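 further: inhibitors lower millipolarization by displacing the labeled peptide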
cardiac RTF act – increases calcium sensitivity of human cardiac regulated thin filaments; IANBD-labeled TnC RTF fluorescence at EC20 calcium; 0% EC20 calcium, 100% full calcium; activation, % at 7.2 µM; P19429+P45379; hit rate 0.24% among 340,000;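 active means activation above the mean over all tested compounds plus 3 SD, cut at about 30% in these data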;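 further: rise in fluorescence read as greater calcium sensitivity of cardiac thin filaments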
eLon inh – inhibits E. coli Lon protease; P0A9M0; purified E. coli Lon protease, fluorescence polarization; inhibition, % at 7.94 µM; hit rate 0.42% among 360,000; in the data active means inhibition above about 13%, passing the limit was not always enough
GLD-1 RNA inh – GLD-1-TGE RNA interaction inhibition (C. elegans) | purified GLD-1 + fluorescein TGE RNA, fluorescence polarization | inhibition, % at 5.96 µM | hit rate 0.44% among 320,000;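 active means percent inhibition above a per-plate cutoff, the plate mean of test compounds plus 3 SD, cut at about 30% in these data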
Target sequence (Q17339 whole entry, looked up): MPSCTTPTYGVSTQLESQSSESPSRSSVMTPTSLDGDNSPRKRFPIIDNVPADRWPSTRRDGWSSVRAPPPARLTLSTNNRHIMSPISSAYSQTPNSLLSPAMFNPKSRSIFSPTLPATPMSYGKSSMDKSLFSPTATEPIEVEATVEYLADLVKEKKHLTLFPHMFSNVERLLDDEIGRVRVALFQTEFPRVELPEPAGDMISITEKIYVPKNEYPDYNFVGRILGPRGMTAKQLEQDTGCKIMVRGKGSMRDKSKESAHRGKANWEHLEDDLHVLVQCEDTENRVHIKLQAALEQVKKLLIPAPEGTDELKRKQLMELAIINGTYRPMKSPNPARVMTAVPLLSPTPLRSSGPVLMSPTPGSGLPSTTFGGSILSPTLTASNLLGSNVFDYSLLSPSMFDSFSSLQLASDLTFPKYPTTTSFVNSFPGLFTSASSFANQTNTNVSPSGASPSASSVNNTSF
eLon confirm – E. coli Lon inhibition confirmation | shares compounds with eLon inh | purified E. coli Lon, fluorescence polarization | inhibition, % at 7.94 µM | hit rate 31% among 1,400 | AID 602230; in the data active means inhibition above about 16%
Large screens that a line does not name were inactive (follow-up assays come after a bar, where shown). Only some compounds are listed: those with a hit (about 1.2% of all), similar ones and a draw of the others.

O=C(COC(=O)c1ccccc1C(=O)N1CCN(c2ccccc2)CC1)Nc1ccc(F)cc1	BCLXL inh 54, eLon inh 22, GLD-1 RNA inh 37 | eLon confirm inactive
Cc1c(C(=O)c2ccc(F)cc2F)c2ccccn2c1CCc1ccccn1	none (no result: RTF Ca sens inh, BCLXL inh, cardiac RTF act, GLD-1 RNA inh)
COC(=O)/C(C(C)=O)=C(/C=C/C=C/N(C)C)N(C)C	none
Cc1ccccc1N=Nc1ccc(O)c2ncccc12	none
CC(=O)C1=C(O)C(=O)N(c2nccs2)C1c1ccccc1F (stereo not given)	none
O=C(NC12CC3CC(CC(C3)C1)C2)c1cc([N+](=O)[O-])ccc1N1CCOCC1	eLon inh 19 | eLon confirm inactive
O=C(Nc1cc(S(=O)(=O)N2CCOCC2)ccc1N1CCOCC1)c1ccc(S(=O)(=O)N2CCCCC2)cc1	none
N#Cc1c(N2CCN(c3ccc([N+](=O)[O-])cc3)CC2)[n+](=O)c2ccc(Cl)cc2n1[O-]	eLon inh 134 (no result: BCLXL inh, GLD-1 RNA inh) | eLon confirm 43
COc1ccc(OC)c(NC(=O)CSc2nncc3ccc(OC)c(OC)c23)c1	eLon inh 50 | eLon confirm inactive
C/C=C(\C)CN1CCC(Oc2cc(C(=O)NC3CC3)ccc2OC)CC1	none
COc1cccc(CN(C)C(=O)c2cc(-c3ccc(OC)c(OC)c3)nc3ccccc23)c1	eLon inh 20 (no result: BCLXL inh, GLD-1 RNA inh) | eLon confirm inactive
COc1cccc(NC(=O)COC(=O)c2ccccc2C(=O)N2CCN(c3ccccc3)CC2)c1	BCLXL inh 49, eLon inh 16, GLD-1 RNA inh 44 | eLon confirm inactive
